# Source: PubChem (National Center for Advancing Translational Sciences (NCATS))
# Only some compounds are listed: those with a hit (about 0.74% of all), similar ones and a draw of the others.
# RECQ1 inh-1 = blocks DNA unwinding by human RECQ1. P46063. RECQ1 DNA unwinding, red fluorescence kinetic read. Potency, µM (top dose mostly 57.3 µM), actives largely listed as inhibitors. actives 0.54% (n = 240,000). AID 2549; further: nearly all actives have a fitted effect of over 30% in size
#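 50 nM RECQ1T1 preincubated 15 min with compound in Tris pH 8.0 buffer with MgCl2, DTT, Tween-20 and 2.5 ug/ml poly(dI-dC); started with 200 nM TAMRA/BHQ-2 forked duplex and 2 mM ATP. Unwinding read as fluorescence (525/598 nm), two reads 2 h apart.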
# APE1 inh-1 = inhibitors of human APE1 endonuclease; recombinant APE1, TAMRA/BHQ-2 abasic DNA cleavage fluorescence; Potency, µM (top dose mostly 65.8 µM), actives largely listed as inhibitors; actives 0.35% (n = 350,000); AID 2517; further: nearly all actives have a fitted effect of over 55% in size
# Target sequence (P27695 whole entry, looked up): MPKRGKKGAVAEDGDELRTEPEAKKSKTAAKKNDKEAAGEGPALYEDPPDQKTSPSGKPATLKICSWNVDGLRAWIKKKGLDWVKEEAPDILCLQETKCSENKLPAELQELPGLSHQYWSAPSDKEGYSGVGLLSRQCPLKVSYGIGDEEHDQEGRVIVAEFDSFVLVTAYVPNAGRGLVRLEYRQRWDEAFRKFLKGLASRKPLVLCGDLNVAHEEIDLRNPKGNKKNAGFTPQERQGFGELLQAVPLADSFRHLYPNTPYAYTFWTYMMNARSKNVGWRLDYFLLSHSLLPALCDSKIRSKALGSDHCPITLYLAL
#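 Kinetic fluorescence read (525 ex/598 em nm, three reads 60 s apart) of AP-site incision; signal = third minus first read. Enzyme 0.75 nM, dual-labelled THF duplex 50 nM, compound preincubation 15 min RT.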
# BLM inh-1 = blocks DNA unwinding by human BLM helicase; recombinant BLM DNA unwinding, fluorescence dequenching; Potency, µM (highest dose often 56.1 µM), actives largely listed as inhibitors; actives 0.2% (n = 350,000); AID 2528; further: nearly all actives have a fitted effect of over 35% in size
# PGK inhibitor = T. brucei PGK inhibition | PGK/GAPDH coupled, Kinase-Glo luminescence, 60 min | Potency, µM (series often up to 57.5 µM), most hits filed as inhibitors | actives 0.043% (n = 380,000) | AID 602233; further: nearly all actives have a fitted effect of over 60% in size
# Target sequence (P07378 whole entry, looked up): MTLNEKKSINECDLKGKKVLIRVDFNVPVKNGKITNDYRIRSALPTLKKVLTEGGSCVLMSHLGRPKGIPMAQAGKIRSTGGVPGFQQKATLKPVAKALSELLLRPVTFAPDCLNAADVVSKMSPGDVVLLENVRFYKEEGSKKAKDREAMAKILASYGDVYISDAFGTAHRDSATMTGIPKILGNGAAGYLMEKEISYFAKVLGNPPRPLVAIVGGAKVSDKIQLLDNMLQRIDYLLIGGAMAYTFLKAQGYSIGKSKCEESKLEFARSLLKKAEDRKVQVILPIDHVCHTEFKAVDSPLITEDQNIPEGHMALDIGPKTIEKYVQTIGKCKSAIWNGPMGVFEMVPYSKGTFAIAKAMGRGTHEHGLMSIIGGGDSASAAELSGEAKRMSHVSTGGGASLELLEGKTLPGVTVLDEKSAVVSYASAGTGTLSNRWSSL
#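 Luminescent ATP detection (Kinase-Glo Plus) follows a 60-minute room-temperature incubation, with wells lacking PGK as controls. Buffer: 100 mM TEA (pH 7.6), 5 mM MgCl2, 0.01% Tween-20. Coupling enzyme GAPDH (100 nM final) supplies unstable 1,3-BPG in-well.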
# FEN1 inh-1 = inhibitors of human flap endonuclease 1 | Recombinant FEN1 flap cleavage, fluorescence, 15 min | Potency, µM (top dose mostly 114 µM), most hits filed as inhibitors | actives 0.35% (n = 390,000); further: nearly all actives have a fitted effect of over 65% in size
#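 Potency values derive from four-parameter Hill fits of normalized qHTS data. The reaction used 10 nM FEN1 preincubated 15 min at room temperature with compound, then 50 nM DNA substrate, read at 0 and 15 min.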
# APE1 dye cs = counter-screen for APE1 inhibitors: DNA dye displacement; actives 7% (n = 480); shares compounds with APE1 inh-1; DNA fluorescent dye displacement counterscreen, fluorescence; AID 2564; Potency, µM (highest dose often 28.5 µM), hits mostly inhibitors;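 further: loss of thiazole orange fluorescence as the dye is displaced from duplex DNA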
# Endo IV inh = Endo IV (E. coli) inhibition counter-screen; shares compounds with APE1 inh-1; E. coli Endo IV, fluorogenic AP-site DNA cleavage; Potency, µM (doses to about 27.1 µM), usual class: inhibitors; actives 4% (n = 560)
# APE1 inh-2 = confirmation of inhibitors of human APE1 endonuclease; actives 44% (n = 750); purified APE1, fluorogenic abasic-site DNA cleavage; shares compounds with APE1 inh-1; AID 2572; Potency, µM (doses to about 57.1 µM), actives largely listed as inhibitors; further: nearly all actives have a fitted effect of over 30% in size
# APE1 FP inh = displaces DNA from human APE1 in FP assay; APE1 binding to TAMRA-labelled double-stranded DNA, fluorescence polarization displacement; actives 7% (n = 480); AID 2573; shares compounds with APE1 inh-1; Potency, µM (titrated, usually from 28.5 µM), actives largely listed as inhibitors
# BLM inh-2 = BLM (human) helicase inhibition, confirmation. shares compounds with BLM inh-1. AID 2585. BLM DNA unwinding, fluorescence quenching, biochemical. actives 40% (n = 220). Potency, µM, usual class: inhibitors;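 further: strand separation dequenches TAMRA so unwinding raises red fluorescence; series mostly up to about 69 µM; nearly all actives have a fitted effect of over 45% in size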
# RECQ1 inh-2 = blocks human RECQ1 DNA unwinding; shares compounds with RECQ1 inh-1; recombinant RECQ1 DNA unwinding, red fluorescence; Potency, µM (series often up to 119 µM), actives largely listed as inhibitors; actives 15% (n = 1,100); AID 504841; further: nearly all actives have a fitted effect of over 50% in size
# FEN1 inh-2 = FEN1 inhibition, cherry-pick retest. shares compounds with FEN1 inh-1. FEN1 flap cleavage, TAMRA/BHQ2 fluorogenic DNA substrate. Potency, µM, actives largely listed as inhibitors. actives 79% (n = 880). AID 720498; further: nearly all actives have a fitted effect of over 60% in size
# Numbers stand for hits; – = inactive; ? = inconclusive; · = no result given; ! = not active in a repeat. The call rests on the fitted dose curve; in most records, active means well fitted curve in the direction sought with a large enough effect; inconclusive means small, poorly fitted or top-dose-only effect, or another doubt; inactive means no such curve, though single readings can be large; an effect the other way counts as inactive or inconclusive.
SMILES,RECQ1 inh-1,APE1 inh-1,BLM inh-1,PGK inhibitor,FEN1 inh-1,BLM inh-2,others
O=C1Nc2ccc(I)cc2/C1=C/c1cc(Br)c(O)c(Br)c1,25µM!,–,?,·,?,96µM,
CCN(CCCNc1cc2c(c(N)c1S(=O)(=O)O)C(=O)c1ccccc1C2=O)c1ccccc1,·,·,·,?,·,·,FEN1 inh-2=?
O=C(Cn1cnc2sc(-c3ccccc3)cc2c1=O)N1CCOCC1,–,–,–,·,–,·,
COc1ccc(-c2csc(NC(=O)CSc3nc(C)nc4sc(C(=O)O)c(C)c34)n2)cc1,–,–,32µM,?,?,32µM,
O=C(CSc1nnc2scc(-c3ccc(Cl)cc3)n12)Nc1cccc(C(F)(F)F)c1,·,·,–,·,–,·,
CSc1ccccc1NC(=O)CCS(=O)(=O)c1nc(-c2ccc3c(c2)OCO3)cc(C(F)(F)F)n1,·,·,–,–,–,·,
CS(=O)(=O)N(Cc1ccc(F)cc1)Cc1nc2ccccc2c(=O)[nH]1,–,–,–,–,–,·,
O=C1C(N2CCOCC2)=C(n2nnc3ccccc32)C(=O)c2ccccc21,–,–,35µM,–,–,?,
O=C(COC(=O)c1c2c(nc3ccccc13)/C(=C/c1ccco1)CC2)NC1CCCC1,?,?,8.9µM,–,–,?,
CC(C)Cn1c(N)c(C(=O)NCC2CCCO2)c2nc3ccccc3nc21 (stereo not given),–,–,8.9µM,–,?,–,
NC(=O)C1(N2CCCCC2)CCN(S(=O)(=O)c2ccccc2)CC1,·,·,·,–,–,·,
CN1CCc2c(sc(NC(=O)c3cc4cc([N+](=O)[O-])ccc4s3)c2C(N)=O)C1,?,–,28µM,·,·,29µM,
O=C(O)c1cccc(NC(=S)NC(NC(=O)c2cccc([N+](=O)[O-])c2)C(Cl)(Cl)Cl)c1 (stereo not given),–,?,–,–,–,·,APE1 inh-2=?
O=C(c1ccc(F)cc1)N1CCCC(c2nc(-c3ccncc3)no2)C1 (stereo not given),·,–,·,–,–,·,
CC1CCCCC1NS(=O)(=O)CCNC(=O)c1ccc2c(c1)OCO2 (stereo not given),·,–,·,–,–,·,
O=C(Cc1cccs1)Nc1ccc(S(=O)(=O)N2CCCC2)cc1,–,–,18µM,–,–,?,
N#C/C(=C\c1ccc(N2CCOCC2)o1)c1nc2ccccc2[nH]1,32µM,?,22µM,–,?,?,RECQ1 inh-2=?
COc1ccccc1CC(=O)NCCCc1ccccc1,·,–,–,–,–,·,
Cc1ccccc1NC1=C/C(=N\S(=O)(=O)c2ccc(C(=O)O)cc2)c2ccccc2C1=O,·,–,7.1µM,–,50µM,11µM,
Cc1cc(C(=O)OCC(=O)NC2CCCC2)c2ccccc2n1,·,–,·,–,–,·,
CN(C)N1C(N)=C(C#N)C(c2ccc(Cl)cc2)C2=C1CCCC2=O (stereo not given),·,–,–,–,–,·,
Cc1cc(-c2ccco2)c(C#N)c2nc3ccccc3n12,–,–,2.5µM,–,?,?,
Oc1ccc(N=Cc2ccc(OCc3ccccc3)cc2)cc1,?,?,32µM,?,?,–,
O=C(O)c1ccc(Nc2nc(-c3ccccc3)nc3ccccc23)cc1,·,–,–,·,–,·,
CCCc1nc2ccccc2c(=O)n1-c1ccc(C(=O)OCC)cc1,–,–,7.9µM,–,–,–,
SMILES,RECQ1 inh-1,APE1 inh-1,BLM inh-1,PGK inhibitor,FEN1 inh-1,BLM inh-2,others
CCC(=Nc1ccc(N)cc1)C1=C(O)C(C(=O)OC)C(C)(C)CC1=O (stereo not given),?,?,?,–,–,·,RECQ1 inh-2=–
O=C(Nc1ccc2nc(-c3ccco3)c(-c3ccco3)nc2c1)N1CCN(c2ccccn2)CC1,–,–,4.5µM,–,?,?,
COCCCNc1c2c3c(cccc3[nH]c1=O)C(=O)c1ccccc1-2,25µM,?,–,–,79µM,·,Endo IV inh=13µM;APE1 inh-2=?;APE1 FP inh=4µM;RECQ1 inh-2=56µM;FEN1 inh-2=60
C=CCn1c(SCC(=O)Nc2ccc3c(c2)CCC3)nnc1-c1cccs1,–,–,–,–,–,·,
CCOC(=O)C1=C(C)NC(=O)NC1c1ccco1 (stereo not given),–,?,–,–,–,·,APE1 dye cs=–;Endo IV inh=–;APE1 inh-2=?;APE1 FP inh=–
COc1ccccc1Oc1nc2c(c(=O)n(Cc3ccccc3F)c(=O)n2C)n1C,?,?,?,–,–,·,RECQ1 inh-2=–
C/C(N)=C(/C#N)C(=O)CSc1nnnn1-c1ccccc1,–,?,–,–,–,·,
CCCCn1c(SCC(=O)NCc2ccco2)nc2ccc(N3CCOCC3)cc2c1=O,?,–,–,–,–,·,RECQ1 inh-2=?
N#C/C(=C\c1cc(O)c(O)c(O)c1)C(N)=O,–,3.5µM,?,·,?,·,APE1 dye cs=–;Endo IV inh=–;APE1 inh-2=?;APE1 FP inh=–;FEN1 inh-2=13
COc1ccc(NS(=O)(=O)c2cccc(C(=O)N3CCCCCC3)c2)cc1,·,–,·,–,–,·,
O=C(Cn1c(=O)n(Cc2ccco2)c(=O)c2c3c(sc21)CCCCC3)c1ccccc1,–,?,–,–,–,·,APE1 dye cs=?;Endo IV inh=–;APE1 inh-2=–;APE1 FP inh=–
Cc1ccc(CN2C(=O)N/C(=C\c3ccc(-c4ccc(C(=O)O)cc4C)o3)C2=O)cc1,?,16µM,–,?,45µM,·,APE1 dye cs=?;Endo IV inh=–;APE1 inh-2=?;APE1 FP inh=–;FEN1 inh-2=76
CN(C)c1cc(Cl)c2nonc2c1N,28µM,?,35µM,–,?,?,
CCC(C)n1c(NC(=O)c2ccccc2)c(C#N)c2nc3ccccc3nc21 (stereo not given),–,–,10µM,–,?,?,
CC1(C)Cc2c(C#N)c(N)n(-c3ccccc3)c(=S)c2CO1,–,–,–,–,–,·,
CCOc1ccc(/C(O)=C2\C(=O)C(=O)N(CCN(C)C)C2c2cccc(OC)c2OC)cc1Cl (stereo not given),–,–,–,–,–,·,
